Measured values as given in PubChem BioAssay (NCI).
Compounds without any hit were thinned out: in the full panel of roughly 83,000, 20% have a hit.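 96-well plates, one dose, 48 hours. Percent growth reported; active if below 10.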 A number with no mark means an inactive call. Activity calls are given as the source filed them.

Tested on: HL-60(TB) leukemia
Experiment: NCI-60 one-dose screen, 48 h (100 = growth as untreated, 0 = no growth, -100 = all killed)
Conditions: 10 µM unless noted

Structure (SMILES) | growth
COc1ccc(/C(=C\c2ccc3c(c2)OCO3)C(=O)Nc2nc3ccccc3s2)cc1 | 101%
CN(C)CC1C(=O)O[C@H]2[C@H]1CC/C(COC(=O)c1cc3ccccc3[nH]1)=C\CC[C@@]1(C)O[C@@H]21 (stereo partly specified) | -36% (active)
CCN(CC)CCS(=O)(=O)CCNc1ccnc2cc(Cl)ccc12 | -22.5% (active)
CC(=O)N(N=O)c1ccc([N+](=O)[O-])cc1Cl | 55.7%
CCOc1nc(-c2ccccc2)cc2c(O)c(C(=O)NC(C)C)[nH]c(=O)c12 | 168%
Cc1ccc(Cl)cc1NC(=O)CCl | 33%
O=S(=O)(NCCNc1nccc(-c2c(-c3cccc(F)c3)nc3occn23)n1)c1ccc(C(F)(F)F)cc1 | 106%
O=C1/C(=C/c2ccc(O)cc2)Oc2ccc(Cl)cc21 | 81%
CCc1cc(C)cc(O)c1 | 105%
Cc1nn(-c2ccccc2)c(Oc2ccccc2)c1/C=N/NC(=O)Cn1c(=O)sc2ccccc21 | 5.9% (active)
Cc1nc(Nc2cn[nH]c2C(=O)Nc2ccc(CN3CCN(C)CC3)cc2)c2ccsc2n1 | 113%
N#CCCOc1ccccc1 | 88.7%
c1ccc2c(c1)oc1cc3sccc3nc12 | 103%
Cc1cc(C(=O)Nc2ccc3cc(CN4CCOCC4)ccc3n2)c(C)n1-c1ccccc1 | 14.5%
C#C[C@@]1(O)[C@@H](CO)O[C@@H](n2cc(-c3ccco3)c3c(N)ncnc32)[C@@H]1O | 89%
COc1ccc2sc3c(NCCCNCCO)nc4ccccc4c3c(=O)c2c1 | 36.5%
